The record followed here is PubChem BioAssay (NCI).

What all share (experiment): NCI-60 one-dose screen, 48 h (100 = growth as untreated, 0 = no growth, -100 = all killed)
Holding throughout (conditions): 10 µM unless noted

For assay [1], the system named is HCT-15 colon.
The test system of assay [2] is HT29 colon.
The test system of assay [3] is SNB-75 CNS.
Assay [4] has as its system SNB-19 CNS.
Assay [5] relates to PC-3 prostate.
For assay [6], the system named is SK-MEL-5 melanoma.
Assay [7] deals with UACC-62 melanoma.
For assay [8], the system named is LOX IMVI melanoma.
Assay [9] relates to SK-MEL-28 melanoma.
Assay [10] relates to SK-MEL-2 melanoma.
The subject of assay [11] is EKVX NSCLC.
Assay [12] has as its system SN12C renal.
For assay [13], the system named is UO-31 renal.
Assay [14] deals with TK-10 renal.
Assay [15] concerns ACHN renal.
Assay [16] relates to A498 renal.
Assay [17] deals with CCRF-CEM leukemia.
Assay [18] concerns MOLT-4 leukemia.
Assay [19] concerns CAKI-1 renal.
For assay [20], the system named is U251 CNS.

About 83,000 compounds went through this panel and 20% of them were active in at least one assay; those are over-represented in the sample as a whole.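 Method: cells in 96-well plates; compound added at one concentration; 48 h incubation; percent growth measured; values under 10 scored active.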 Values without a mark were called inactive. Calls of active or inactive are those of the source.

`Cc1cc(C(=O)Nc2ncnc3nc[nH]c23)no1`: the growth in [1] is 102%; in assay [2], 103%; in [3], 79.5%; in assay [4], 96.6%; in [5] it was 97%; in [6] it was 101%. Besides, the growth in assay [7] was 97%; in assay [8], 99.4%; in [9] it was 106%; in assay [10], 131%; in assay [11], 103%; in [12], 93.8%. For the same molecule, the growth in assay [13] was 80.5%; in assay [14] it was 118%; in assay [15] it was 99.8%; in assay [16], 110%; in [17], 86.4%; in [18] it was 91.7%.

For the molecule `CCCCOc1ccc(/C=N/Nc2cc(C)nc3ccc(Cl)cc23)cc1`, the growth in assay [1] was -80.3% (active); in [2] it was -49.8% (active); in [3], 17%; in [4], 20.7%; in [5], 20.6%; in assay [6], 71.8%. Besides, the growth was 77.8% in assay [7]; -94.7% (active) in assay [8]; -89.5% (active) in assay [9]; 67.6% in [10]; 60% in assay [11]; -81.6% (active) in assay [12]. In addition, the growth is -96.1% (active) in assay [13]; 36.8% in [14]; -95.5% (active) in assay [15]; 35.1% in assay [19]; -5.7% (active) in [17]; -36.9% (active) in assay [18].

For `Cn1c(=O)c2[nH]c(CCCc3nc4c([nH]3)c(=O)n(C)c(=O)n4C)nc2n(C)c1=O`, the growth in assay [1] is 115%; in assay [3], 105%; in [4], 101%; in assay [20], 107%; in [5] it was 94%; in assay [6], 103%. For the same molecule, the growth in assay [7] was 96.8%; in assay [8], 105%; in assay [9], 131%; in assay [10] it was 109%; in assay [11], 113%; in assay [12], 103%. For the same molecule, the growth in [13] is 102%; in assay [14], 118%; in assay [15], 103%; in [19], 108%; in assay [16], 142%; in [17] it was 124%. In addition, the growth in assay [18] was 136%.

For `FCc1nc2nc(Cl)c(Cl)nc2[nH]1`, the growth in [1] was 103%; in assay [3], 91.2%; in assay [4] it was 94.9%; in assay [20], 101%; in assay [5], 95.2%; in [6], 99.4%. In addition, the growth in assay [7] is 94.9%; in [8], 95.3%; in assay [9], 105%; in assay [10], 107%; in [11] it was 103%; in assay [12], 109%. The growth was 94.5% in [13]; 92.7% in assay [14]; 99.5% in [15]; 91.6% in assay [19]; 104% in assay [17]; 97.8% in [18].

Regarding `CCNC(=S)NNC(=O)c1cc2ccc1CCc1ccc(cc1)CC2`, the growth in assay [1] was 96.7%; in assay [3], 89.8%; in assay [4], 100%; in assay [20], 101%; in assay [5] it was 91.1%; in assay [6], 96.7%. The growth in assay [7] is 93.4%; in [8], 102%; in assay [9], 101%; in [10], 102%; in [11], 94.4%; in assay [12] it was 95.3%. Moreover, the growth in assay [13] is 83.7%; in assay [14] it was 103%; in assay [15], 107%; in [19] it was 94.9%; in assay [17] it was 107%; in assay [18], 102%.

As to `C(=C\c1n(Cc2ccc3ccccc3c2)c(-c2ccccc2)c(-c2ccccc2)[n+]1Cc1ccc2ccccc2c1)/c1ccccc1`, the growth is -81.2% (active) in assay [1]; -99.9% (active) in assay [3]; -93.7% (active) in [4]; -80.6% (active) in [20]; -81.2% (active) in assay [5]; -99.1% (active) in assay [6]. Further, the growth is -89.9% (active) in assay [7]; -96% (active) in assay [8]; -80.8% (active) in [9]; -68.7% (active) in [10]; -77.5% (active) in assay [11]; -91% (active) in assay [12]. Further, the growth in [13] is -99.1% (active); in [14] it was -81.8% (active); in assay [15], -94.9% (active); in assay [19], -100% (active); in assay [17] it was -17.8% (active); in assay [18] it was -43.5% (active).

`CC(C)Sc1nc(NN)c(C#N)c(-c2ccccc2)n1`: the growth in assay [1] was 96.5%; in assay [3], 92.7%; in assay [4], 95.9%; in assay [20], 100%; in assay [5] it was 85.1%; in [6] it was 99.7%. Besides, the growth is 90.6% in [7]; 96.7% in assay [8]; 90.4% in assay [9]; 109% in [10]; 94.1% in assay [11]; 98.8% in [12]. Further, the growth in [13] was 75.9%; in [14], 107%; in assay [15], 93%; in assay [19] it was 93.6%; in assay [16], 92.8%; in assay [17], 94.3%. The growth in [18] is 97.4%.

Consider `COc1cc(-c2cc(=O)oc3cc(O)ccc23)c(OC)c2c1OCO2`, for which the growth is 92.4% in assay [1]; 84.9% in [3]; 97.4% in assay [4]; 94.6% in assay [20]; 80.6% in assay [5]; 90.6% in assay [6]. For the same molecule, the growth was 74.3% in assay [7]; 93.8% in assay [8]; 97% in assay [9]; 96.6% in assay [10]; 90.6% in assay [11]; 84% in assay [12]. In addition, the growth in assay [13] was 72.2%; in [14], 108%; in assay [15], 91.2%; in [19], 76.9%; in [16], 94.6%; in assay [18], 100%.
